Assay outcomes: PubChem, Center for Chemical Genomics, University of Michigan
The entries come from a sample that favours hits as a whole.
Dicer inh: blocks human Dicer maturation of pre-miR-21 | cat-ELCCA pre-miR-21 Dicer processing, chemiluminescence; hits give high values | z-score at 25 µM | 6% of 47,000 active | Q9UPY3; in the data active means z-score above about 3, passing the limit was not always enough;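 further: higher signal means more uncleaved substrate so more Dicer inhibition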
Hits are given with their value; i = inactive.

SMILES	Dicer inh
Cc1noc(C)c1-n1sc(=O)n(CC2CC2)c1=O	i
N=C1C(c2nc3ccccc3c(=O)[nH]2)=C(O)CN1c1ccccc1F	i
COC(=O)c1cc(/C=C2\CSc3ccc(Cl)cc3C2=O)cn1C	i
Nc1ccccc1N1C(=O)c2cccc3cccc(c23)C1=O	i
CC1=CC(C)C2(COC(=O)Nc3ccccc3)COC(c3ccccc3)C1C2C (stereo unspecified)	i
Cc1cc(C)nc(Nc2ncc(O)n2-c2ccc(C)c(C)c2)n1	3.6
CCOC(=O)c1c(SC)nc2c(Cl)cccc2c1Sc1cccs1	i
CCOC(=O)CSCc1noc(COc2ccc(Cl)cc2Cl)n1	i
O=C(O)CN1C(=O)c2cccc3cc([N+](=O)[O-])cc(c23)C1=O	i
O=C(O)c1cc2n(n1)C(C(F)(F)F)CC(c1ccco1)N2 (stereo unspecified)	i
c1ccc(-c2c(-c3ccccc3)n(Cc3ccco3)c3ncnc(NCCCn4ccnc4)c23)cc1	3.94
C=CCOC(=O)c1sc(N2C(=O)c3oc4ccc(C)cc4c(=O)c3C2c2ccc(O)cc2)nc1C (stereo unspecified)	3.3
